# Assay results published in PubChem BioAssay.
# Biological target: Torsin-1A-interacting protein 1 (Homo sapiens) (UniProt Q5JTV8)
# Test: LAP1 binders from COS7 cell lysate, primary screen, small-molecule microarray, 635/667 nm fluorescence (AID 1116)
# Conditions: COS7-hLAP1 lysate binding, 635 nm fluorescence, higher = more signal
# Torsin-1A-interacting protein 1 (Homo sapiens), sequence (Q5JTV8 whole entry, looked up): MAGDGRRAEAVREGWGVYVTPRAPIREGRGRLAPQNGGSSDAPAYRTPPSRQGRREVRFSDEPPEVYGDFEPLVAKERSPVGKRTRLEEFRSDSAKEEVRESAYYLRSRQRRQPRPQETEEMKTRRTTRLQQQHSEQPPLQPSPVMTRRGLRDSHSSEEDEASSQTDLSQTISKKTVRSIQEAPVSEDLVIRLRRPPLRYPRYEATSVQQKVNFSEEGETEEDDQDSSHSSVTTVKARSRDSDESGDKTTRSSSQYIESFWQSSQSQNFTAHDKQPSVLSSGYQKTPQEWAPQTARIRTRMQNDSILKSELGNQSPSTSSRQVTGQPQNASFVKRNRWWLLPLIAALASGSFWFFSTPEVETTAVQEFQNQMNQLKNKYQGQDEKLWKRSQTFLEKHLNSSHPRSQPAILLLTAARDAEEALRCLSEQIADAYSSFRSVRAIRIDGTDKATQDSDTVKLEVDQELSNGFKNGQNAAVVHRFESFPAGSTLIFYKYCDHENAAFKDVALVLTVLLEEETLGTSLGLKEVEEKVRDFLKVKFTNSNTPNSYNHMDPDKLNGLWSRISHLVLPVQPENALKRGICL
row,SMILES,composite z-score
1,O=C1O[C@H](c2ccccc2)[C@H](c2ccccc2)N2[C@H]1[C@@H](C(=O)O)[C@]1(C(=O)Nc3ccccc31)[C@H]2c1ccc(O)cc1,-0.321
2,C=CC[C@@]1(C(=O)O)N=C(c2ccc(OCCCO)cc2)O[C@@H]1c1ccccc1,4.53
3,CN1C(=O)C2C(C1=O)C1C=C(c3ccc(CO)cc3)C2C(c2cccs2)N1Cc1cccc(OC(F)(F)F)c1 (centres undefined),0.291
4,COc1cc(CO)cc(I)c1O[C@H]1C=C(C(=O)NCCO)C[C@@H](N(CC2CCCCC2)C(=O)c2ccc(C(F)(F)F)cc2)[C@@H]1O,0.465
5,C=C(/C=C/CNS(=O)(=O)c1ccc(C)cc1)[C@H](O)[C@H]1CCCN1S(=O)(=O)c1ccccc1[N+](=O)[O-],0.581
6,C=CCN1C(=O)[C@@]2(O[C@@H](CCO)[C@H]([Si](C)(C)c3ccc(OC)cc3)[C@H]2C)c2cc(N3C(=O)c4ccccc4Oc4ccccc43)ccc21,0.669
7,COCCOC(=O)N1C(=O)[C@@]2(c3cc(C#CCNC(N)=O)ccc31)[C@H](C(=O)N1CCCCCCC1)[C@H]1C(=O)O[C@H](c3ccccc3)[C@H](c3ccccc3)N1[C@@H]2c1ccc(O)cc1,0.546
8,Cc1ccc(S[C@]2(C(=O)NCc3ccccc3)CC(=O)N(C(C)C)[C@@H]2c2ccc(CO)cc2I)cc1,0.877
9,CCOC(=O)C1=CC[C@@H](c2ccc([N+](=O)[O-])cc2)N(S(=O)(=O)c2ccc(C)cc2)[C@H]1c1ccccc1,0.378
10,COc1ccc([Si](C)(C)[C@H]2[C@H](CCn3cc([C@H](O)c4ccccc4)nn3)O[C@@]3(C(=O)N(Cc4ccc(N5CCC5=O)cc4)c4ccccc43)[C@@H]2C)cc1,0.273
11,COc1cc2c(cc1OC)CN(C(=O)[C@H]1[C@@H]3C(=O)O[C@@H](c4ccccc4)[C@@H](c4ccccc4)N3[C@@H](c3ccc(OCCO)cc3)[C@]13C(=O)Nc1ccc(C#CCCO)cc13)CC2,1.02
12,COc1ccc(NN2C(C(O)c3ccco3)C=CC3C(=O)N(C4CCCCC4)C(=O)C32)cc1 (centres undefined),0.605
13,NC(=O)N1C(=O)C2C(C1=O)C1C=C(c3ccc(CO)cc3)C2C(C2CC2)N1Cc1sc2ccccc2c1Cl (centres undefined),1.9
14,CON(C)C(=O)C=C1C[C@@H](c2cccc(Cl)c2)O[C@@H](c2cccc(Cl)c2)O1,0.525
15,O=C1O[C@@H](c2ccccc2)[C@@H](c2ccccc2)N2[C@@H](c3ccccc3OCCO)[C@]3(C(=O)Nc4ccccc43)[C@@H](C(=O)NC[C@H](O)c3ccccc3)[C@H]12,1.35
16,C=C(/C(=C/C[C@@H](OC(=O)c1ccncc1)c1ccc(OCCO)cc1)c1cc(C(=O)OC)ccc1OC)C(C)C,0.637
17,COCCOC(=O)N1C(=O)[C@@]2(c3cc(C#Cc4ccc(OC)cc4)ccc31)[C@H](C(=O)NC[C@H](O)c1ccccc1)[C@H]1C(=O)O[C@H](c3ccccc3)[C@H](c3ccccc3)N1[C@@H]2c1ccc(O)cc1,1.37
18,[N-]=[N+]=NCc1ccccc1[C@H]1OC(c2ccc(OCCCO)cc2)=N[C@@]1(CCS(=O)(=O)c1ccccc1)C(N)=O,1.47
19,COc1ccc([Si](C)(C)[C@@H]2[C@@H](CCO)O[C@]3(C(=O)N(Cc4cccc(N5C(=O)c6cccc7cccc5c67)c4)c4ccccc43)[C@H]2C)cc1,0.0561
20,CC(C)CNC(=O)[C@@H]1c2ccccc2C(=O)N(Cc2cc(F)cc(C(F)(F)F)c2)[C@H]1c1ccc(CO)cc1,0.662
21,C=CCN1C(=O)[C@]2(CC=C)N=C(c3ccc(OCCCO)cc3)O[C@@H]2c2ccccc21,1.14
22,COC(=O)C1(Cc2ccccc2)C=C2C(=C(C(C)C)C(=O)C2C)CN1 (centres undefined),1.73
23,C=C(C(=O)CC[C@H](OC(=O)c1cccnc1)c1ccc(CO)o1)C(C)C,1.18
24,COc1ccc(C(O)C2C=CC3C(=O)N(c4ccccc4)C(=O)C3N2Nc2ccc(C#N)cc2)c2ccccc12 (centres undefined),1.83
25,NC(=O)NCC#Cc1ccc2c(c1)[C@]1(C(=O)N2)[C@H](C(=O)Nc2nc3ccccc3s2)[C@H]2C(=O)O[C@H](c3ccccc3)[C@H](c3ccccc3)N2[C@@H]1c1ccc(O)cc1,0.187
26,COc1ccc(C#Cc2ccc3c(c2)[C@]2(C(=O)N3)[C@H](C(=O)N3CCc4cc(OC)c(OC)cc4C3)[C@H]3C(=O)O[C@H](c4ccccc4)[C@H](c4ccccc4)N3[C@@H]2c2ccc(O)cc2)cc1,0.0204

# Biological target: Alpha-bungarotoxin (Bungarus multicinctus) (UniProt P60615)
# Sequence (P60615 whole entry, looked up): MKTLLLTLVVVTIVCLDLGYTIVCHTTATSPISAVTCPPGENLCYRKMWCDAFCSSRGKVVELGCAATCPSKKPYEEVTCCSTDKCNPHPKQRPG
# Test: alpha-bungarotoxin binders on microarray, profiling panel, artefact control for SMM control protein annotation, biochemical, small-molecule microarray, Alexa647 label, 635/667 nm fluorescence (AID 1117)
# Conditions: alpha-BTX-A647 binding fluorescence, higher = more signal
row,SMILES,composite z-score
1,C=CCC(OC(C)=O)[C@@H]1[C@@H](N(Cc2cc3ccccc3o2)C(=O)c2ccc(C)cc2)c2cc(OCCCO)ccc2N1C(=O)Cc1ccc2ccccc2c1 (some centres undefined),-0.319
2,COC(=O)[C@H](Cc1ccccc1)N1CC(/C=C/C2CC2)=C[C@@H]1[C@@H](O)Cc1ccccc1,0.737
3,C=C1C2CC3C(=C4C(CO[C@@H]4[C@H]4CCCN4S(=O)(=O)c4ccccc4[N+](=O)[O-])C4C(=O)N(C)C(=O)C34)CC2C(=O)N1C (some centres undefined),0.26
4,[N-]=[N+]=Nc1ccccc1C[C@]1(C(=O)NCc2ccccc2)N=C(c2ccc(OCCCO)cc2)O[C@H]1c1ccccc1,1.77
5,COc1ccccc1CN1C(=O)c2ccccc2[C@](Cc2ccccc2I)(C(=O)NC(C)C)[C@@H]1c1ccc(CO)cc1,1.41
6,O=C1NC(=O)C2C1C=CC(C(O)c1ccc3c(c1)OCO3)N2Nc1ccccn1 (centres undefined),0.498
7,[N-]=[N+]=NCc1ccccc1C[C@@]1(C(N)=O)N=C(c2ccc(OCCCO)cc2)O[C@@H]1c1ccccc1CN=[N+]=[N-],0.689
8,COCCCNC(=O)[C@]1(Cc2ccccc2CN=[N+]=[N-])N=C(c2ccc(OCCCO)cc2)O[C@@H]1c1ccccc1,0.543
9,COCCOC(=O)N1C(=O)[C@@]2(c3cc(C#CC4(O)CCCCCC4)ccc31)[C@H](C(=O)N1CCCCCCC1)[C@H]1C(=O)O[C@H](c3ccccc3)[C@H](c3ccccc3)N1[C@@H]2c1ccc(OCCO)cc1,2.89
10,CN(C)CCCCNC(=O)[C@H]1C[C@H]2C(=O)N3CCC[C@H]3C(=O)N2[C@H]1c1ccc(O)cc1,-1.01
11,O=C1O[C@H](c2ccccc2)[C@H](c2ccccc2)N2[C@H]1[C@@H](C(=O)O)[C@]1(C(=O)Nc3ccccc31)[C@H]2c1ccc(O)cc1,-0.286
12,C=CC[C@@]1(C(=O)O)N=C(c2ccc(OCCCO)cc2)O[C@@H]1c1ccccc1,2.51
13,CN1C(=O)C2C(C1=O)C1C=C(c3ccc(CO)cc3)C2C(c2cccs2)N1Cc1cccc(OC(F)(F)F)c1 (centres undefined),1.43
14,COc1cc(CO)cc(I)c1O[C@H]1C=C(C(=O)NCCO)C[C@@H](N(CC2CCCCC2)C(=O)c2ccc(C(F)(F)F)cc2)[C@@H]1O,-0.8
15,C=C(/C=C/CNS(=O)(=O)c1ccc(C)cc1)[C@H](O)[C@H]1CCCN1S(=O)(=O)c1ccccc1[N+](=O)[O-],0.616
16,C=CCN1C(=O)[C@@]2(O[C@@H](CCO)[C@H]([Si](C)(C)c3ccc(OC)cc3)[C@H]2C)c2cc(N3C(=O)c4ccccc4Oc4ccccc43)ccc21,0.328
17,COCCOC(=O)N1C(=O)[C@@]2(c3cc(C#CCNC(N)=O)ccc31)[C@H](C(=O)N1CCCCCCC1)[C@H]1C(=O)O[C@H](c3ccccc3)[C@H](c3ccccc3)N1[C@@H]2c1ccc(O)cc1,0.863

row,SMILES,composite z-score
1,Cc1ccc(S[C@]2(C(=O)NCc3ccccc3)CC(=O)N(C(C)C)[C@@H]2c2ccc(CO)cc2I)cc1,-0.613
2,CCOC(=O)C1=CC[C@@H](c2ccc([N+](=O)[O-])cc2)N(S(=O)(=O)c2ccc(C)cc2)[C@H]1c1ccccc1,0.962
3,COc1ccc([Si](C)(C)[C@H]2[C@H](CCn3cc([C@H](O)c4ccccc4)nn3)O[C@@]3(C(=O)N(Cc4ccc(N5CCC5=O)cc4)c4ccccc43)[C@@H]2C)cc1,0.54
4,COc1cc2c(cc1OC)CN(C(=O)[C@H]1[C@@H]3C(=O)O[C@@H](c4ccccc4)[C@@H](c4ccccc4)N3[C@@H](c3ccc(OCCO)cc3)[C@]13C(=O)Nc1ccc(C#CCCO)cc13)CC2,1.72
5,COc1ccc(NN2C(C(O)c3ccco3)C=CC3C(=O)N(C4CCCCC4)C(=O)C32)cc1 (centres undefined),0.916
6,NC(=O)N1C(=O)C2C(C1=O)C1C=C(c3ccc(CO)cc3)C2C(C2CC2)N1Cc1sc2ccccc2c1Cl (centres undefined),2.12
7,CON(C)C(=O)C=C1C[C@@H](c2cccc(Cl)c2)O[C@@H](c2cccc(Cl)c2)O1,0.764
8,O=C1O[C@@H](c2ccccc2)[C@@H](c2ccccc2)N2[C@@H](c3ccccc3OCCO)[C@]3(C(=O)Nc4ccccc43)[C@@H](C(=O)NC[C@H](O)c3ccccc3)[C@H]12,-0.327
9,C=C(/C(=C/C[C@@H](OC(=O)c1ccncc1)c1ccc(OCCO)cc1)c1cc(C(=O)OC)ccc1OC)C(C)C,0.249
10,COCCOC(=O)N1C(=O)[C@@]2(c3cc(C#Cc4ccc(OC)cc4)ccc31)[C@H](C(=O)NC[C@H](O)c1ccccc1)[C@H]1C(=O)O[C@H](c3ccccc3)[C@H](c3ccccc3)N1[C@@H]2c1ccc(O)cc1,0.931
11,[N-]=[N+]=NCc1ccccc1[C@H]1OC(c2ccc(OCCCO)cc2)=N[C@@]1(CCS(=O)(=O)c1ccccc1)C(N)=O,2.43
12,COc1ccc([Si](C)(C)[C@@H]2[C@@H](CCO)O[C@]3(C(=O)N(Cc4cccc(N5C(=O)c6cccc7cccc5c67)c4)c4ccccc43)[C@H]2C)cc1,0.578
13,CC(C)CNC(=O)[C@@H]1c2ccccc2C(=O)N(Cc2cc(F)cc(C(F)(F)F)c2)[C@H]1c1ccc(CO)cc1,-0.694
14,C=CCN1C(=O)[C@]2(CC=C)N=C(c3ccc(OCCCO)cc3)O[C@@H]2c2ccccc21,1.08
15,COC(=O)C1(Cc2ccccc2)C=C2C(=C(C(C)C)C(=O)C2C)CN1 (centres undefined),-0.473
16,C=C(C(=O)CC[C@H](OC(=O)c1cccnc1)c1ccc(CO)o1)C(C)C,1.19
